Bioassay records as filed in PubChem BioAssay.
In the library only some 1.5% were active in any assay of this set; here they are far more common.
IDE cell activ: IDE (human) activation, cell-based; P14735; HEK cells, FAbeta-B cleavage, fluorescence polarization; 0% vehicle, 100% cell-free pure enzyme wells; 340,000 tested, 0.073% active; activation, % at 5.96 µM;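 active = activation above the mean of all tested compounds plus 3 SD, set per screening campaign, cut at about 17% in these data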
CRFR2-BP antag: blocks CRF-induced signaling of the CRF-BP/CRF-R2 complex | 350,000 tested, 0.59% active | inhibition, % at 11.8 µM | HEK293 CRF-R2/CRF-BP, CRF-induced calcium fluorescence | AID 588475;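 active = inhibition of the ligand-induced calcium signal above about 50% at the single tested concentration, limit read from the data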
RTF Ca sens inh: cardiac RTF calcium desensitization. 340,000 tested, 0.12% active. AID 493244. IANBD-labeled cardiac RTF, Ca2+ fluorescence. inhibition, % at 7.15 µM;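 active = inhibition above the mean inhibition of all tested compounds plus 3 SD, cut at about 17% in these data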;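 also: assay run at fixed EC70 calcium of 1.6 mM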
CRFR2-BP ag: agonists of human CRF-binding protein/CRF-R2 receptor complex | HEK293 CRF-R2/CRF-BP, calcium dye fluorescence (FLIPR); percent of saturating CRF peptide response | activation, % at 13.2 µM | 350,000 tested, 0.46% active | AID 588473;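 active = activation of at least 50%, plus an integration ratio under a set limit after plate pattern correction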;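 also: plate controls were neutral control wells without compound for no effect and CRF at EC100 for full effect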
IDE inh: cellular human IDE inhibition; inhibition, % at 5.59 µM; HEK cells, FAbetaB cleavage, fluorescence polarization; 320,000 tested, 0.41% active; P14735;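 active = percent inhibition above the average of all tested compounds plus 3 SD, set per screening campaign, cut at about 16% in these data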;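 also: IDE supplied by intact live HEK cells; FP after avidin binding of uncleaved biotin substrate so inhibition keeps polarization high; 0% = DMSO wells and 100% = 60 µM reference IDE inhibitor Ii1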
RTF Ca sens act: increases calcium sensitivity of human cardiac regulated thin filaments | P19429+P45379 | IANBD-labeled TnC RTF fluorescence at EC20 calcium; 0% EC20 calcium, 100% full calcium | activation, % at 7.2 µM | 340,000 tested, 0.24% active | AID 493008;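 active = activation above the mean over all tested compounds plus 3 SD, cut at about 30% in these data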;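 also: rise in fluorescence read as greater calcium sensitivity of cardiac thin filaments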
An asterisk follows results filed as active; / = not tested or not shown.

SMILES	IDE cell activ	CRFR2-BP antag	RTF Ca sens inh	CRFR2-BP ag	IDE inh	RTF Ca sens act
O=c1c(Cl)c2oc3ccccc3nc-2c2ccccc12	-12	-309	-15	207*	3	13
C=CCSC1=N/C(=C\c2cc(OCC)c(OC(C)=O)c([N+](=O)[O-])c2)C(=O)S1	0	53*	5	-1	6	1
CC1CCN(S(=O)(=O)c2nnc(NC(=O)c3cccc(Cl)c3)s2)CC1	1	60*	1	13	0	-2
Cc1ccn2cc(CSc3ccccc3N)nc2c1	7	61*	4	-6	0	-1
CCCS(=O)(=O)N1CCC(C(=O)NCCCOC(C)C)CC1	3	60*	-10	3	5	8
Cc1ccc(NC(=O)OCc2cccs2)cc1	/	/	/	/	3	/
COC(=O)C1=C(C)N(Cc2ccccc2)C(=NCc2ccccc2)N[C@H]1c1cccc(C(F)(F)F)c1	22*	-10	1	4	6	13
COc1ccc(NC(=O)c2ccc(NC(=O)c3ccncc3)cc2)cc1	-4	-4	2	6	-1	-4
CN(Cc1cn(C)c2ccccc12)C(=S)Nc1cc(F)cc(F)c1	1	-3	-9	-1	5	3
CSc1nc(-c2cccs2)c(C#N)c(=O)[nH]1	0	0	-6	0	-5	2
COc1ccccc1CN1C[C@@H]2C[C@@H](c3ccc(C)cc3)N3CCC[C@@]23C1=O	-2	-17	-17	1	1	5
CCCOc1ccc(-c2c(C(=O)N/N=C(\C)c3ccncc3)nnn2-c2nonc2N)cc1	3	-7	-1	0	3	-1
O=C(CSc1nc(N2CCOCC2)nc(N2CCOCC2)n1)Nc1ccc([N+](=O)[O-])cc1	23*	-6	-5	6	-14	1
CCCCCCc1cc2cc(-c3nnc(-c4cc(OC)c(OC)c(OC)c4)o3)c(=O)oc2cc1O	/	-41	/	99*	2	/
O=C1N(c2ccccc2)C2CS(=O)(=O)CC2N1c1ccc(Cl)c(Cl)c1 (stereo unspecified)	0	-27	-7	0	1	2
COC(=O)c1sc(N)c(C(=O)OC)c1CSc1nnnn1C	5	-2	-9	-4	1	-1
CCNC(=S)N(CCc1ccc(S(N)(=O)=O)cc1)C1CC(=O)N(c2ccccc2)C1=O (stereo unspecified)	5	-95	-1	97*	2	-1
CC(=O)c1c(C)c2c(n1CCN(C)C)CCCC2	2	21	7	62*	3	-3
Cc1c(C(c2ccc(N(C)C)cc2)c2c(C)n(C)n(-c3ccccc3)c2=O)c(=O)n(-c2ccccc2)n1C	1	54*	8	-7	-4	-2
COC1=C(Br)C(=O)c2ncccc2C1=O	0	58*	1	-2	/	1
COc1ccc2cc(C(=O)N3CCN(Cc4ccc5c(c4)OCO5)CC3)[nH]c2c1	5	50*	1	0	-4	2
CCOC(=O)C1(CC2CCCCO2)CCN(Cc2cc3ccccc3[nH]2)CC1 (stereo unspecified)	-2	-10	0	126*	-1	-2
COc1ccc(N2C(=O)C3CC(C)=C(C)CC3C2=O)c(OC)c1 (stereo unspecified)	-3	10	0	0	2	1
CCOC(=O)C1CCN(C(=O)c2n[nH]c(=O)c3ccccc23)CC1	7	92*	0	-1	4	-2
COc1ccc(C2c3ccc(O)cc3Oc3ncn4nc(-c5ccncc5)nc4c32)cc1OC (stereo unspecified)	3	0	-9	-2	0	2
O=C(C[C@H]1C[C@H](C(=O)N2CCCCC2)[C@@]2(CCc3ccccc3)c3[nH]c4ccc(Cl)cc4c3CCN2C1=O)NCc1cccc(C(F)(F)F)c1	7	7	-8	0	/	-4
CCOc1ccccc1C(=O)OCC(=O)NCC1CCCCC1	-1	10	-13	-1	-4	-11
COc1ccc(CC(=O)Nc2sc3c(c2C(N)=O)CCCC3)cc1	-1	-3	-1	0	1	3
CN(C)CCCN(C(=O)COc1ccc(Cl)cc1)c1nc2ccc(F)cc2s1	18*	-48	-5	15	8	8
CCc1cc(=O)oc2cc(OC(C)C(=O)NCC3CCC(C(=O)O)CC3)c(Cl)cc12 (stereo unspecified)	7	5	-4	-2	1	13
